TDP1 cell CPT: DT40-hTDP1 cell growth loss with CPT. chicken DT40 Tdp1-/-;hTDP1 cells + 20 nM CPT, ATP luminescence, 48 h. Potency, µM (series often up to 46.2 µM), for inactives: at the highest dose activity change, negative = growth inhibition, actives largely listed as inhibitors. 12% of 420,000 active; further: on the % scale 0 is the no-effect control and ±100 the full control effect; nearly all actives have a fitted effect of over 55% in size
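Chicken DT40 Tdp1-/- cells stably complemented with human TDP1 were seeded at 400 cells/well in medium containing 20 nM camptothecin, exposed to pin-transferred compounds, and grown at 37 °C for at least 48 hr. Viability was read as ATP luminescence.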
TGFb SMAD3 inh: TGF-b pathway inhibition. Potency, µM (series often up to 46.1 µM), without a hit: at the top dose activity, negative = inhibition, hits mostly inhibitors. HepG2 CAGA-GFP TGF-b/SMAD3 reporter, GFP fluorescence, 18 h; TGF-beta stimulated, 500 pg/mL final. AID 588855. 1.2% of 410,000 active; further: on the % scale 0 is the no-effect control and ±100 the full control effect; nearly all actives have a fitted effect of over 65% in size
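HEPG2 CAGA-GFP, 1000 cells/well; 2 h settle, 37 C; cpd via pin tool; TGF-b 500 pg/mL final; 18 h, 37 C; GFP imaging ex488/em500-530; %Activity normalised to -TGF-b and +DMSO controls; CRC fit, curve class.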
ATXN2 expr inh: inhibitors of ATXN2 expression. Potency, µM (top dose mostly 57 µM), inactives show top-dose activity change, negative = inhibition, most hits filed as inhibitors. 0.72% of 360,000 active. HEK-293 ATXN2-luciferase reporter, luminescence, 24 h; further: on the % scale 0 is the no-effect control and ±100 the full control effect; nearly all actives have a fitted effect of over 55% in size
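qHTS (up to 57 uM final) was run with 24 h compound exposure of reporter cells at 37 °C. Each well was multiplexed: SteadyGlo luminescence measured ATXN2-luciferase expression after a fluorogenic Gly-Phe-AFC viability readout (25 uM final).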
TDP1 cell noCPT: qHTS for Inhibitors of human tyrosyl-DNA phosphodiesterase 1 (TDP1): qHTS in cells in absence of CPT; DT40 Tdp1-/- hTDP1 cells, no CPT, ATP luminescence, 48 h; Potency, µM (highest dose often 46.2 µM), for inactives: at the highest dose activity change, negative = growth inhibition, most hits filed as inhibitors; 15% of 420,000 active; further: on the % scale 0 is the no-effect control and ±100 the full control effect; nearly all actives have a fitted effect of over 55% in size
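Luminescent ATP content (CellTiter-Glo) served as the growth readout. Knockout chicken DT40 cells expressing human TDP1 were exposed to compounds without camptothecin for a minimum 48 hr at 37 °C.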
ATXN viability: viability counter-screen for ATXN expression inhibitors; S2 cells (HEK-293 line with an ATXN2-luciferase reporter) viability, CellTiter-Fluor protease fluorescence, 24 h; Potency, µM (doses to about 56.7 µM), most hits filed as cytotoxic; 0.49% of 400,000 active; AID 651635; further: nearly all actives have a fitted effect of over 40% in size
HepG2 tox: HepG2 cytotoxicity, counter-screen for TGF-b inhibitors; 0.76% of 410,000 active; HepG2 CAGA-GFP viability, ATP luminescence, 18 h; AID 588856; Potency, µM (top dose mostly 46.1 µM), without a hit: top-dose activity change, negative = cytotoxicity, usual class: cytotoxic
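HepG2 CAGA-GFP cells (1000/well, DMEM with 1% FBS) received compound, then TGF-beta at 500 pg/mL final, and were incubated 18 hours at 37 degrees C. Viability was read by CellTiter-Glo luminescence. Media-only wells were set as complete cell-killing and DMSO as no toxicity.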
Numbers without * were called inactive; i = inactive; ? = inconclusive; · = no result given; ! = not active in a repeat. Only some compounds are listed: those with a hit (about 17% of all), similar ones and a draw of the others. The call rests on the fitted dose curve; in most records, active means well fitted curve in the direction sought with a large enough effect; inconclusive means small, poorly fitted or top-dose-only effect, or another doubt; inactive means no such curve, though single readings can be large; an effect the other way counts as inactive or inconclusive. Potency means the concentration at half of the fitted maximal effect.

SMILES	TDP1 cell CPT	TGFb SMAD3 inh	ATXN2 expr inh	TDP1 cell noCPT	ATXN viability	HepG2 tox
COc1cccc2c1c(NC(=O)Nc1ccc(F)cc1F)nn2C	0%	15%	14%	3%	i	1%
Cc1cc(Cl)ccc1C(O)c1ncc(-c2ccccc2C(F)(F)F)[nH]1 (stereo unspecified)	26µM*	?	-19%	15µM*	i	-23%
COc1cc(OC)cc(C(=O)NNC(=O)CCNS(=O)(=O)c2ccc(Br)cc2)c1	-26%	-15%	-12%	-18%	i	-3%
COc1ccc2[nH]c3c(c2c1)CCN1C(=O)N([C@@H](C)C(=O)NC2CCCCC2C)C(=O)[C@]31C (stereo partly specified)	?	-25%	-17%	?	i	-9%
O=C(Cc1ccccc1)Nc1cc([N+](=O)[O-])ccc1N1CCOCC1	-20%	9%	-13%	-12%	·	-11%
COc1ccc(N=Cc2nc(-c3ccco3)oc2O)cc1	?	2%	-5%	29µM*	i	-27%
CCOC(=O)c1c(NC(=O)COC(=O)Cn2cnc3ccccc32)sc2c1CCC(C)C2 (stereo unspecified)	24%	-11%	-19%	?	i	-29%
C[n+]1c(-c2ccccc2)cc2c(=Cc3ccc([N+](=O)[O-])cc3)c3ccccc3n21	1.8µM*	?	?	4.1µM*	?	-27%
COc1ccc(Cn2c(C(=O)O)c(CNCCc3ccccc3Cl)c3ccc(C)cc32)cc1	?	?	?	?	18µM*	-31%
CCOC(=O)[C@]12CCCC=C1N(Cc1cccc3ccccc13)C(=O)[C@H](CC(=O)N1CCOCC1)C2	?	·	-12%	-30%	i	·
Cc1cc(C(=O)NNC(=S)NCc2ccco2)nn1C	1%	3%	·	-20%	i	1%
CC(C)(C)c1ccc(C(=O)C2CCCN(C(=O)CCn3cncn3)C2)cc1 (stereo unspecified)	?	-18%	7%	?	i	-29%
CC(C)(C)[C@H]1COC(=O)[C@@H](Cc2ccc(F)cc2)CC/C=C/C[C@@H](CC(=O)N[C@@H](CO)Cc2ccccc2)C(=O)N1	-109%	-26%	-6%	16µM*	?	-3%
CCOc1ccc(C2NC(=O)NC(C)=C2[N+](=O)[O-])cc1OC (stereo unspecified)	-8%	1%	12%	1%	i	-3%
COc1ccc(-c2cc(C(=O)Nc3c(C)nn(Cc4ccccc4Cl)c3C)no2)cc1OC	?	-24%	-6%	?	i	-1%
COc1ccc(C(=O)C(C)Sc2nnc(C3CC3)n2C2CC2)cc1 (stereo unspecified)	-21%	-4%	-10%	2%	i	2%
CCOc1ccccc1NC(=O)Cn1ccn(Cc2ccc(C)cc2)c(=O)c1=O	-7%	2%	-7%	-14%	i	-3%
COc1ccc(OC)c(C2(O)CSC(=Nc3cccnc3)N2Cc2ccco2)c1 (stereo unspecified)	15µM*	-11%	-10%	18µM*	i	-3%
C[C@H](CO)N1C[C@H](C)[C@@H](CN(C)C(=O)C2CCCCC2)OCc2cn(nn2)CCCC1=O	?	3%	12%	8%	i	1%
CCC(C(=O)Nc1ccccc1N1CCCC1)c1ccccc1 (stereo unspecified)	?	-1%	-8%	16µM*	i	-2%
Cc1cccc(CNc2ccnc(-c3ccccc3C(F)(F)F)n2)c1	18µM*	·	·	?	·	·
COc1ccc(OC)c(NC(=O)COc2coc(CN3CCCc4ccccc43)cc2=O)c1	?	-14%	-18%	?	i	-1%
COc1ccccc1Nc1nn2c(=O)c3ccc(C(=O)NCCCOC(C)C)cc3nc2s1	5.2µM*	?	-23%	4.1µM*	i	-40%
Oc1ccc(Cl)c2cccnc12	1.8µM*	7.1µM*	13µM*!	1.8µM*	?	10µM*
O=C(O)CC(NC(=O)C1c2ccccc2Oc2ccccc21)c1ccc(Cl)cc1 (stereo unspecified)	-20%	0%	-9%	2%	i	6%
SMILES	TDP1 cell CPT	TGFb SMAD3 inh	ATXN2 expr inh	TDP1 cell noCPT	ATXN viability	HepG2 tox
CC(C)(C)NCc1cc(Br)ccc1OCc1cccs1	?	11%	-13%	?	i	-6%
O=C(Nc1cccc(-c2nc3ccccc3o2)c1)C(F)(F)F	3.7µM*	?	4%	2.9µM*	i	-107%
Cc1cc(C(=O)N2CCN(c3cc(Cl)ccc3C)CC2)c2c(C)nn(-c3ccccc3)c2n1	21µM*	-1%	-17%	?	i	16%
Cc1cc(Cl)ccc1NC(=O)C1CCN(c2nnc(-n3c(C)ccc3C)s2)CC1	?	·	·	21µM*	·	-24%
COc1ccc(-c2cc(-c3n[nH]c(=S)n3-c3ccccc3Cl)[nH]n2)cc1	3%	6%	6%	-17%	i	11%
Cc1nn(-c2ccc3nnc(C)n3n2)c(C)c1CCC(=O)Nc1ccc(OC(F)(F)F)cc1	12µM*	-2%	·	23µM*	·	-16%
c1ccc2sc(NC3=NCN(CC4CCCO4)CN3)nc2c1 (stereo unspecified)	4%	18%	·	8%	i	11%
CCC(C)OC(=O)C1=C(C)O[C@]23OC(N)=C(C#N)[C@]12C(=O)c1ccccc13 (stereo partly specified)	?	-31%	2%	-8%	i	-19%
COc1ccc(OC)c(-c2nc3cc4ccccc4cc3nc2-c2ccccc2)c1	?	-6%	·	?	i	-1%
CC(=O)N(Cc1ccc(F)cc1)c1cccc(C)c1C	?	-5%	·	21µM*	i	-3%
COC(=O)c1ccccc1NC(=O)Cn1nc(C)c2nn(-c3ccc(Cl)cc3)c(C)c2c1=O	21µM*	0%	·	26µM*	·	-12%
Cc1c(CC(=O)NC(C)C)c(=O)oc2cc3c(cc12)CCC(C)(C)O3	21µM*	0%	32%	?	i	-20%
COC(=O)CNC(c1ccccc1)c1cc(Br)ccc1NC(=O)c1cc(OC)c(OC)c(OC)c1 (stereo unspecified)	16µM*	37%	-19%	7.3µM*	?	-8%
CC(C)[C@H](NC(=O)c1ccccc1F)C(=O)Nc1ccc(F)c(F)c1	5%	-2%	5%	-12%	i	-18%
